{
  "source": "PubChem BioAssay AID1850",
  "about": "(Southern Research Specialized Biocontainment Screening …, 2009)",
  "note": "Values joined by “and” are separate entries in the source; they are usually repeats but may differ in a detail not shown here. Equal values may be shown once. Screen size: about 310,000 compounds; about 1,000 (0.32%) were called active. Only a sample is shown. Results with a measured potency or affinity are listed apart. Values without a mark were called inactive. How the calls were made is not given here.",
  "data": [
    {"assay": "Inhibition of PhoP regulon, Salmonella typhi GFP reporter cells, confirmation, 4 h (AID 1850);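 further: 0% = induced wells with vehicle and 100% = uninduced wells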", "conditions": "Salmonella Typhi PhoP-promoter GFP reporter, fluorescence, at 50 µM, active compounds read high", "values": [
      {"molecule": "O=C(N/N=C/c1cccc(C(F)(F)F)c1)c1ccccc1O", "inhibition": "1.04%"},
      {"molecule": "O=C(Nc1ccccc1F)Oc1cccc(OC(=O)Nc2ccccc2F)c1", "inhibition": "5.4%"},
      {"molecule": "CS(=O)(=O)Nc1ccc(C(=O)Nc2ccc(S(=O)(=O)N3CCCC3)cc2)cc1", "inhibition": "-7.4%"},
      {"molecule": "O=C1Nc2ccc(S(=O)(=O)N3CCCC3)c3cccc1c23", "inhibition": "-4.45%"},
      {"molecule": "CC(=O)c1ccc(N=Nc2ccc(N(C)C)cc2)cc1", "inhibition": "6.87%"},
      {"molecule": "CCN(CC(=O)NCCN1CCOCC1)S(=O)(=O)c1ccc(F)cc1", "inhibition": "5.57%"},
      {"molecule": "C/C(=N\\NC(=O)C(O)c1ccccc1)c1ccc(Cl)s1", "note": "(stereo unspecified)", "inhibition": "-5.86%"},
      {"molecule": "CN(C)C(=S)NC(=O)c1cccc(Cl)c1", "inhibition": "-16.5%"},
      {"molecule": "O=C(Nc1ccc(C(=O)O)cc1)/C(=C\\C=C\\c1ccccc1)NC(=O)c1cccc(Br)c1", "inhibition": "9.6%"},
      {"molecule": "Cc1cc(C)n(/N=C/c2ccccc2O)c(=O)c1", "inhibition": "-10.2%"},
      {"molecule": "Cc1cc(C)n(/N=C/c2c[nH]c3ccccc23)c(=O)c1", "inhibition": "2.25%"},
      {"molecule": "O=[N+]([O-])c1ccc(O)c(/C=N/n2cnnc2)c1", "inhibition": "16.7%"},
      {"molecule": "Cc1cc(C)n(/N=C/c2cccc([N+](=O)[O-])c2)c(=O)c1", "inhibition": "-0.547%"},
      {"molecule": "C/C1=C\\CCC2C(/C=C(\\C)CC1)OC(=O)C2CN1CCCCC1", "note": "(stereo unspecified)", "inhibition": "5.15%"},
      {"molecule": "CCOc1ccccc1NC(=O)C1CCN(S(=O)(=O)c2cccc3cccnc23)CC1", "inhibition": "14.7%"},
      {"molecule": "CCOC(=O)c1nnn(-c2nonc2-n2cccc2)c1CN1CCCCC1", "inhibition": "-6.4%"},
      {"molecule": "Nc1cc(C(=O)O)c(Oc2ccc(Cl)cc2Cl)cc1C(=O)O", "inhibition": "-3.01%"},
      {"molecule": "O=C(O)/C=C/c1ccccc1Oc1ccc(Cl)cc1Cl", "inhibition": "4.42%"},
      {"molecule": "COc1cc(C)ccc1NC(=O)c1ccc(S(=O)(=O)N2CCOCC2)cc1", "inhibition": "-3.12%"},
      {"molecule": "c1ccc(C(c2ccccc2)N2CCN(Cc3nc(-c4cnccn4)no3)CC2)cc1", "inhibition": "-8.94%"},
      {"molecule": "O=c1c([N+](=O)[O-])c(N2CCCCCC2)c2ccccc2n1-c1ccccc1", "inhibition": "4.43%"},
      {"molecule": "CCn1cc(C(=O)O)c(=O)c2cc(F)c(N3CCN(C(=S)NC(=O)c4ccc(OC)cc4)CC3)cc21", "inhibition": "-3.45%"},
      {"molecule": "CCn1cc(C(=O)O)c(=O)c2cc(F)c(N3CCN(S(=O)(=O)c4ccc(Br)cc4)CC3)cc21", "inhibition": "2.97%"},
      {"molecule": "CCn1cc(C(=O)O)c(=O)c2cc(F)c(N3CCN(S(=O)(=O)c4ccc(NC(=O)OC)cc4)CC3)cc21", "inhibition": "3.45%"},
      {"molecule": "O=C(O)c1cc(CN2CCOCC2)oc1-c1ccccc1", "inhibition": "2.28%"},
      {"molecule": "Cc1ccc(C(=O)C(C)OC(=O)Cn2cnc3c2c(=O)n(C)c(=O)n3C)cc1", "note": "(stereo unspecified)", "inhibition": "2.25%"},
      {"molecule": "COc1cc(CNc2cccc(C(=O)O)c2)cc(Br)c1OCC(=O)NC(C)(C)C", "inhibition": "-9.24%"},
      {"molecule": "COC(=O)c1cc(CN2CCN(c3ccccc3C)CC2)ccc1O", "inhibition": "-3.53%"},
      {"molecule": "Cc1ccc(-c2cc(=O)c3ccccc3[nH]2)cc1", "inhibition": "10.7%"},
      {"molecule": "COc1ccc(Cc2nc3ccccc3n2CC(=O)N/N=C/c2ccc(C)cc2O)cc1OC", "inhibition": "-7.1%"},
      {"molecule": "C/C(=N\\NC(=S)NCc1ccccc1)c1ccc(Cl)s1", "inhibition": "9%"},
      {"molecule": "Cc1cc(C)n(-c2nncn2/N=C/c2ccccc2F)n1", "inhibition": "-6.07%"},
      {"molecule": "O=C(Nc1ccccc1C(=O)N1CCOCC1)C1CC(=O)N(C2CCCC2)C1", "note": "(stereo unspecified)", "inhibition": "-0.19%"},
      {"molecule": "COc1ccc([N+](=O)[O-])cc1C(=O)NCCOc1ccc(Cl)cc1", "inhibition": "-0.6%"},
      {"molecule": "CC(NCC(O)COC1CCC(C(C)(C)C)CC1)c1ccccc1", "note": "(stereo unspecified)", "inhibition": "0.36%"},
      {"molecule": "COc1ccc(C2/C=C\\CN(Cc3ccncc3)CC(=O)N2Cc2ccc(F)cc2)cc1", "note": "(stereo unspecified)", "inhibition": "-5.33%"},
      {"molecule": "COc1ccc(Cl)cc1C(=O)NCC(C)C", "inhibition": "-5.89%"},
      {"molecule": "O=C(CCC(=O)N1CCCCC1)Nc1nnc(C2CCCCC2)s1", "inhibition": "8.14%"},
      {"molecule": "CCCN1C(=O)/C(=C/c2cc(C)n(C)c2C)SC1=Nc1ccc(OC)cc1", "inhibition": "0.64%"},
      {"molecule": "CNC(=O)CC1C(=O)N(c2ccc(Cl)cc2)C(=S)N1CCc1ccc(OC)c(OC)c1", "note": "(stereo unspecified)", "inhibition": "-0.64%"},
      {"molecule": "O=C(NC1CCCC1)c1ccc(S(=O)(=O)N2CCOCC2)cc1", "inhibition": "-6.82%"},
      {"molecule": "CCCCSCc1nc2ccccn2c1Br", "inhibition": "0.1%"},
      {"molecule": "CC(=O)N1CCN(c2cc3c(cc2F)c(=O)c(C(=O)O)cn3C2CC2)CC1", "inhibition": "0.5%"},
      {"molecule": "CCn1cc(C(=O)O)c(=O)c2cnc(N3CCN(C(=S)NC(=O)c4ccc(Br)cc4)CC3)nc21", "inhibition": "5.97%"},
      {"molecule": "CCn1cc(C(=O)O)c(=O)c2cc(F)c(N3CCN(S(=O)(=O)c4ccc5c(c4)OCCO5)CC3)cc21", "inhibition": "9.21%"},
      {"molecule": "CCCOc1ccc(C(=O)NC(=S)N2CCN(c3cc4c(cc3F)c(=O)c(C(=O)O)cn4CC)CC2)cc1", "inhibition": "15.1%"},
      {"molecule": "CCn1cc(C(=O)O)c(=O)c2cc(F)c(N3CCN(C(=S)NC(=O)c4ccc(F)cc4)CC3)cc21", "inhibition": "9.94%"},
      {"molecule": "CCn1cc(C(=O)O)c(=O)c2cc(F)c(N3CCN(C(=S)NC(=O)c4ccc(F)c(F)c4)CC3)cc21", "inhibition": "1.24%"},
      {"molecule": "COc1ccc(NC(=O)C2CCCN(S(=O)(=O)c3ccccc3)C2)c(OC)c1", "note": "(stereo unspecified)", "inhibition": "0.45%"},
      {"molecule": "O=C1C2CCCN2C(c2cccnc2)N1c1nccs1", "note": "(stereo unspecified)", "inhibition": "0.12%"},
      {"molecule": "CCOc1cc(C(=O)Nc2nnc(S(=O)(=O)N3CCOCC3)s2)cc(OCC)c1OCC", "inhibition": "-12.6%"},
      {"molecule": "CCc1ccc(NC(=O)COC(=O)/C(=C/c2ccccc2OC)c2ccccc2)cc1", "inhibition": "-5.82%"},
      {"molecule": "CCn1c(C)nnc1SCC(=O)Nc1ccc2c(c1)OCCO2", "inhibition": "11.2%"},
      {"molecule": "Cc1onc(-c2ccccc2)c1C(=O)N1CCC(CO)(Cc2ccccc2)CC1", "inhibition": "-9.9%"},
      {"molecule": "CCC(=O)Nc1ccc2c(c1)nc(CCN1CCCCC1)n2C", "inhibition": "0.58%"},
      {"molecule": "NC(=O)c1ncn([C@@H]2O[C@H](CO)[C@@H](O)[C@H]2O)c1O", "inhibition": "4.75%"},
      {"molecule": "Nc1nc(F)nc2c1ncn2[C@@H]1O[C@H](CO)[C@@H](O)[C@@H]1O", "inhibition": "-2.76%"},
      {"molecule": "Nc1nc(Cl)nc2c1ncn2[C@@H]1O[C@H](CO)[C@@H](O)[C@H]1O", "inhibition": "19.8% and 8.46%"},
      {"molecule": "Nc1ccn([C@@H]2O[C@H](CO)[C@@H](O)[C@@H]2O)c(=O)n1", "inhibition": "1.39% and -1.71%"},
      {"molecule": "Nc1ccn([C@@H]2O[C@H](CO)[C@@H](O)C2O)c(=O)n1", "note": "(stereo partly specified)", "inhibition": "6.26%"},
      {"molecule": "Nc1cnn(C2OC(CO)C(O)C2O)c(=O)n1", "note": "(stereo unspecified)", "inhibition": "2.98%"}
    ]}
  ]
}
